From PubChem BioAssay (EPA / NIEHS) come the findings set out here.

One may read the AC50 as the concentration giving half of the maximal activity seen.

Read-out in assay [1]: Vascular endothelial growth factor receptor 2 (Homo sapiens) (UniProt P35968)
Put plainly: BSK_4H_VEGFRII: BioMAP Diversity Plus: 4H Assay for Vascular endothelial growth factor receptor 2 (VEGFR2) Biomarker Activity (AID 2283031).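 As to AC50: cell-surface VEGFR2 protein level quantified by ELISA.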 Conditions: primary human endothelial cells (HUVEC); actives raise or lower the signal. Put shortly:
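Measured by ELISA after 24 h of compound treatment: VEGFR2 on primary human umbilical vein endothelial cells, fitted in both directions relative to DMSO. Parallel cultures received SRB staining (560 nm) for overt cytotoxicity.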

Read-out in assay [2]: Human Leukocyte Antigen - DR isotype (HLADR), HLA-DRA (gene 3122)
Put plainly: BSK_BE3C_HLADR: BioMAP Diversity Plus: BE3C Assay for Human Leukocyte Antigen - DR isotype (HLADR) Biomarker Activity (AID 2283032). Conditions: primary human bronchial epithelial cells; actives raise or lower the signal. An outline of the steps:
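ELISA read-out of HLA-DR on human lung bronchial epithelial primary cells, measured 24 h post-dosing. Both increases and decreases were scored relative to DMSO vehicle.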

Read-out in assay [3]: Vascular cell adhesion molecule 1 (VCAM1), VCAM1 (gene 7412)
Put plainly: BSK_4H_VCAM1: BioMAP Diversity Plus: 4H Assay for Vascular cell adhesion molecule 1 (VCAM1) Biomarker Activity (AID 2283033).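 As to outcome: cell-surface VCAM-1 protein measured by ELISA.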 The conditions noted are these: primary human endothelial cells (HUVEC); actives raise or lower the signal. Put shortly: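 ELISA read-out of VCAM-1 on human umbilical vein endothelium 24 hours after chemical dosing; gain or loss of signal was fitted relative to DMSO, with sulforhodamine B staining of parallel cultures flagging overt cytotoxicity.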

Read-out in assay [4]: Interferon-gamma inducible Protein 10 (IP10), CXCL10 (gene 3627)
Put plainly: BSK_BE3C_IP10: BioMAP Diversity Plus: BE3C Assay for Interferon-gamma inducible Protein 10 (IP10) Biomarker Activity (AID 2283034). Conditions: primary human bronchial epithelial cells; actives raise or lower the signal. An outline of the steps: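 Chemical is dosed onto human lung bronchial epithelial primary cells, cultures are incubated 24 h, and IP-10 is then quantified by ELISA. Gain or loss of signal is fitted in both directions relative to DMSO.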

Read-out in assay [5]: Monokine induced gamma interferon (MIG), CXCL9 (gene 4283)
In words: BSK_BE3C_MIG: BioMAP Diversity Plus: BE3C Assay for Monokine induced gamma interferon (MIG) Biomarker Activity (AID 2283035).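 As to outcome: MIG protein measured by ELISA in BE3C cultures after 24 h of dosing.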 Conditions: primary human bronchial epithelial cells; actives raise or lower the signal. Put shortly:
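Primary human bronchial epithelial cells treated for 24 h; MIG levels measured by ELISA, fitted bidirectionally versus DMSO. Parallel SRB total-protein staining assessed cytotoxicity.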

Read-out in assay [6]: Transforming growth factor beta 1 (TGFb1), TGFB1 (gene 7040)
Put plainly: BSK_BE3C_TGFb1: BioMAP Diversity Plus: BE3C Assay for Transforming growth factor beta 1 (TGFb1) Biomarker Activity (AID 2283036;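 as to outcome: TGF-b1 protein level measured by ELISA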). The conditions noted are these: primary human bronchial epithelial cells; actives raise or lower the signal. An outline of the steps: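 Primary human lung bronchial epithelial cells; compound exposure 24 h; TGF-b1 by ELISA; bidirectional fit, DMSO baseline. Parallel SRB total-protein staining for cytotoxicity.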

Read-out in assay [7]: Plasminogen activator inhibitor-1 (PAI1), SERPINE1 (gene 5054)
In words: BSK_BE3C_PAI1: BioMAP Diversity Plus: BE3C Assay for Plasminogen activator inhibitor-1 (PAI1) Biomarker Activity (AID 2283037). Conditions: primary human bronchial epithelial cells; actives raise or lower the signal. Put shortly: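 Primary human lung bronchial epithelial cells; chemical dosing; 24 h; PAI-1 measured by ELISA; bidirectional fit referenced to DMSO as negative control.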

Read-out in assay [8]: urokinase plasminogen activator (uPA), PLAU (gene 5328)
In words: BSK_BE3C_uPA: BioMAP Diversity Plus: BE3C Assay for urokinase plasminogen activator (uPA) Biomarker Activity (AID 2283038).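 As to outcome: uPA protein level quantified by ELISA in cell cultures; uPA read one day after compound addition.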 Conditions: primary human bronchial epithelial cells; actives raise or lower the signal. Put shortly:
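ELISA for uPA on human primary bronchial epithelial cultures 24 h post-treatment, gain or loss against DMSO. Parallel SRB staining (0.1% after 10% TCA fixation, 560 nm) assessed overt cytotoxicity.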

Read-out in assay [9]: Urokinase-type plasminogen activator receptor (uPAR), PLAUR (gene 5329)
In words: BSK_BE3C_uPAR: BioMAP Diversity Plus: BE3C Assay for Urokinase-type plasminogen activator receptor (uPAR) Biomarker Activity (AID 2283039).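 As to outcome: cells exposed to compound for one day before measurement.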 Conditions: primary human bronchial epithelial cells; actives raise or lower the signal. Put shortly: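 Human bronchial epithelial primary cells; chemical exposure 24 h; uPAR by ELISA; bidirectional fit vs DMSO control.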

Read-out in assay [10]: Interleukin-6 (IL6), IL6 (gene 3569)
Put plainly: BSK_CASM3C_IL6: BioMAP Diversity Plus: CASM3C Assay for Interleukin-6 (IL6) Biomarker Activity for (AID 2283040). Conditions: primary human coronary artery smooth muscle cells; actives raise or lower the signal.

Some structures have more than one record in an assay (separate samples or runs), and their calls can disagree. Calls of active or inactive are those of the source. The calls were made as follows: active = hit-call score of the fitted dose curve at least 0.9, where 1 is the maximum; inactive = score below 0.9.

For the molecule `CCCCCCCCCCCCCCCC(=O)OC/C=C(C)/C=C/C=C(C)/C=C/C1=C(C)CCCC1(C)C`, the result in assay [1], in assay [2], in [3], in assay [4], in assay [5] and in assay [6] was inactive. Further, the result in assay [7], in assay [8], in assay [9] and in [10] was inactive.
Consider `O=C1c2ccccc2C(=O)c2c(O)ccc(O)c21`, for which the outcome in assay [1], in assay [2], in [3], in assay [4], in assay [5] and in assay [6] was inactive. In addition, the outcome in assay [7], in assay [8], in [9] and in [10] was inactive.
`C1=CC2C3C=CC(C3)C2C1` (stereo not given): the outcome in assay [1], in assay [2], in assay [3], in assay [4], in assay [5] and in assay [6] was inactive. For the same molecule, the result in assay [7], in assay [8], in assay [9] and in assay [10] was inactive.
For `CC(CN=Cc1ccccc1O)N=Cc1ccccc1O` (stereo not given), the outcome in [1], in assay [2], in assay [3], in assay [4], in assay [5] and in [7] was inactive. Besides, the outcome in assay [8], in assay [9] and in assay [10] was inactive. Moreover, the AC50 in assay [10] was 8.95 µM (active).
With `CN(C)C(=O)Nc1ccc(Oc2ccc(Cl)cc2)cc1`, the outcome in [1], in assay [2], in [3], in [4], in [5] and in assay [7] was inactive. The outcome in [8] and in assay [9] was inactive. In addition, the AC50 is 3.97 µM (active) in assay [6] and 0.0427 µM (active) in assay [10].
As for `CCCCCCC(CO)CCCC` (stereo not given), the outcome in [1], in [2], in assay [3], in assay [4], in [5] and in [7] was inactive. Moreover, the result in assay [8], in [9] and in assay [10] was inactive.
As to `CC(C)(C)CC(C)(C)c1ccc(OCCOCC[N+](C)(C)Cc2ccccc2)cc1`, the AC50 was 7.59 µM (active) in assay [2]; 7.35 µM (active) in assay [3]; 8.05 µM (active) in [4]; 8.97 µM (active) in [5]; 0.992 µM (active) in assay [7]; 5 µM (active) in assay [8]. The figures for the half-maximal activity concentration (AC50) in assay [9] and in assay [10] were 3.16 µM (active) and 8 µM (active), respectively. In addition, the outcome in [6] was inactive.
With `Oc1c(Cl)cc(Cl)c(Cl)c1Cc1c(O)c(Cl)cc(Cl)c1Cl`, the AC50 in assay [1] is 0.675 µM (active); in assay [2], 0.634 µM (active); in assay [3], 12.8 µM (active); in assay [4] it was 8.17 µM (active); in assay [5] it was 8.39 µM (active); in assay [7], 3.97 µM (active). The AC50 in [9] is 20 µM (active); in [10], 7.83 µM (active). Also, the result in assay [6] and in assay [8] was inactive.
Regarding `CCC(C)c1cc([N+](=O)[O-])cc([N+](=O)[O-])c1OC(=O)OC(C)C` (stereo not given), the AC50 was 9.93 µM (active) in assay [1]; 15.3 µM (active) in [2]; 8.04 µM (active) in [3]; 11 µM (active) in assay [4]; 33 µM (active) in [5]; 13.6 µM (active) in assay [6]. In addition, the half-maximal activity concentration (AC50) in assay [7] was 20 µM (active); in assay [8] it was 33.7 µM (active); in assay [9] it was 35 µM (active); in [10] it was 34.1 µM (active).
`C=C(C)C(=O)OCCOCCOCCOCCOC(=O)C(=C)C`: the outcome in assay [1], in [2], in assay [3], in assay [4], in assay [5] and in [6] was inactive. The result in assay [7], in [8], in assay [9] and in assay [10] was inactive.
In the case of `C=C(C)C(=O)OCC(CC)(COC(=O)C(=C)C)COC(=O)C(=C)C`, the outcome in assay [1], in assay [2], in assay [4], in assay [5], in [6] and in assay [7] was inactive. Besides, the outcome in assay [8], in assay [9] and in assay [10] was inactive. The AC50 in assay [3] was 19.7 µM (active).
In the case of `c1ccc(CCc2ccccc2)cc1`, the outcome in assay [1] and in assay [5] was inactive. Besides, the AC50 was 30.3 µM (active) in assay [2]; 35.9 µM (active) in assay [3]; 29.7 µM (active) in assay [4]; 27.8 µM (active) in assay [6]; 29.3 µM (active) in assay [7]; 28.9 µM (active) in assay [8]. The figures for the AC50 in assay [9] and in assay [10] were 20 µM (active) and 26.8 µM (active), respectively.
For `CC(=O)c1c(C)c([N+](=O)[O-])c(C(C)(C)C)c([N+](=O)[O-])c1C`, the result in assay [1], in assay [2], in assay [3], in [4], in assay [5] and in [6] was inactive. In addition, the outcome in assay [7], in [8], in assay [9] and in assay [10] was inactive.
Take `CN(C)C(=S)SC(=S)N(C)C`: the outcome in [1], in [6], in assay [7] and in assay [10] was inactive. Besides, the AC50 in assay [2] is 13.7 µM (active); in assay [3], 26.9 µM (active); in assay [4] it was 34.7 µM (active); in assay [5] it was 34.9 µM (active); in assay [8] it was 19.9 µM (active); in assay [9], 31.7 µM (active).
In the case of `CCN(CC)C(=O)N(CC)CC`, the result in assay [1], in assay [2], in assay [3], in [4], in assay [5] and in [6] was inactive. Moreover, the result in [7], in [8], in [9] and in assay [10] was inactive.
For the molecule `O=C1OC[C@H](Cc2cccc(O)c2)[C@H]1Cc1cccc(O)c1`, the outcome in assay [1], in assay [2], in assay [3], in [4], in [5] and in assay [6] was inactive. Besides, the result in assay [7], in assay [8], in [9] and in assay [10] was inactive.
`O=C1OC2(c3ccccc31)c1ccc(O)c(Br)c1Oc1c2ccc(O)c1Br`: the AC50 is 13.7 µM (active) in [1], 10.3 µM (active) in [2], 20 µM (active) in [3] and 3.97 µM (active) in assay [6]. Also, the result in assay [4], in [5], in [7], in assay [8], in assay [9] and in assay [10] was inactive.
`O=C(Nc1ccc2c(O)c(N=Nc3ccc(N=Nc4ccc(S(=O)(=O)O)cc4)cc3)c(S(=O)(=O)O)cc2c1)c1ccccc1`: the outcome in assay [1], in assay [2], in assay [3], in assay [4], in [5] and in assay [7] was inactive. Also, the result in [8], in assay [9] and in [10] was inactive.
Regarding `O=CN1CCOCC1`, the outcome in [1], in [2], in [3], in [4], in [5] and in assay [7] was inactive. Also, the outcome in [8], in [9] and in assay [10] was inactive.
For `CCCCOC(=O)CCCCCCCC(=O)OCCCC`, the outcome in [1], in [2], in assay [3], in [4], in assay [5] and in assay [6] was inactive. Moreover, the result in assay [7], in [8], in [9] and in [10] was inactive.
For `CS(=O)(=O)c1ccc(C2=C(c3ccccc3)C(=O)OC2)cc1`, the outcome in assay [1], in assay [2], in [3], in assay [4], in assay [5] and in assay [6] was inactive. The result in assay [7], in assay [8], in assay [9] and in assay [10] was inactive.
Regarding `C=CC(C)(O)CCC=C(C)C` (stereo not given), the result in assay [1], in assay [2], in assay [3], in assay [4], in [5] and in assay [7] was inactive. For the same molecule, the outcome in assay [8], in assay [9] and in assay [10] was inactive.
`CN(c1nccc(=O)[nH]1)C1CCN(c2nc3ccccc3n2Cc2ccc(F)cc2)CC1`: the result in assay [1], in assay [2], in assay [4], in [5], in assay [6] and in assay [7] was inactive. The result in assay [8], in assay [9] and in [10] was inactive. In addition, in [3], the concentration at half-maximal activity (AC50) is 0.0185 µM (active).
